Screening data deposited in PubChem BioAssay by National Center for Advancing Translational Sciences (NCATS).
KB-V1 cytotox = qHTS assay for MDR1-selective chemotherapeutics: Primary screen using the drug-selected MDR subline cells KB-V1 | AID 1347076, 2019 | actives 3.4% (n = 400,000) | Potency, µM (highest dose often 46.1 µM), hits mostly cytotoxic | KB-V1 MDR cells viability, CellTiter-Glo, 72 h; also: nearly all actives have a fitted effect of over 60% in size
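KB-V1, DMEM (no phenol red) + 10% FBS; cpd pin-transferred, titration series; 72 h, 37 degrees C; CellTiter-Glo, luminescence. Data normalized, curve-fit.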
IL-1B inflam inh = qHTS for Inhibitors of Inflammasome Signaling: IL-1-beta AlphaLISA Primary Screen. THP-1 LPS/ATP IL-1B secretion, AlphaLISA, 16 h; hits give low values. actives 4.7% (n = 360,000). activity change, % at 57.5 µM; in the data active = activity change below about -50%; inconclusive = mostly about -30% to -49%
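Secreted IL-1B measured by AlphaLISA bead assay after 16 h compound exposure of THP-1 cells; compounds (final up to 57.5 uM) added 1 h before LPS (250 ng/mL) and ATP (1.25 mM) stimulation; lower signal means less secretion.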
KB-3-1 tox = qHTS assay for MDR1-selective chemotherapeutics: Primary screen using the parental adenocarcinoma cell KB-3-1; AID 1347075, 2019; Potency, µM (top dose mostly 46.1 µM), most hits filed as cytotoxic; actives 1.4% (n = 400,000); KB-3-1 viability, CellTiter-Glo ATP luminescence, 72 h; also: nearly all actives have a fitted effect of over 60% in size
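KB-3-1 parental drug-naive adenocarcinoma cells in DMEM/10% FBS, incubated 72 h at 37 C with pin-transferred compounds across a concentration series. Viability by CellTiter-Glo luminescence; concentration-response curves fitted after normalization.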
MCF10A rereplic = A quantitative high throughput screen for small molecules that induce DNA re-replication in MCF 10a normal breast cells; MCF 10A DNA re-replication, Hoechst nuclear intensity, 48 h; Potency, µM (titrated, usually from 46.1 µM), actives largely listed as activators; actives 2.9% (n = 350,000); AID 624296, 2012; also: nearly all actives have a fitted effect of over 50% in size
SW480 rerep = A quantitative high throughput screen for small molecules that induce DNA re-replication in SW480 colon adenocarcinoma cells; SW480 DNA re-replication, Hoechst DNA content imaging, 48 h; actives 1.8% (n = 340,000); Potency, µM (top dose mostly 46.1 µM), usual class: activators; also: nearly all actives have a fitted effect of over 55% in size
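250 cells/well; 23 nL cpd via pin tool; 48 hr, 37 C, 5% CO2; Hoechst 40 min; imager read of total nuclear intensity, ex 405/em 500-530 nm.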
Each line names hits and unclear results; the compound was inactive in the other large screens. Hits are enriched below; roughly 9.9% of the tested compounds scored in any of these assays. Unless noted, calls follow the shape of the dose curve; as a rule, active = well fitted curve in the direction sought with a large enough effect; inconclusive = small, poorly fitted or top-dose-only effect, or another doubt; inactive = no such curve, though single readings can be large; an effect the other way counts as inactive or inconclusive.

O=C(c1cnn2c(-c3ccccc3)cc(-c3ccccc3)nc12)N1CCN(Cc2ccccc2)CC1	KB-3-1 tox inconclusive, MCF10A rereplic inconclusive, SW480 rerep 18µM
COC(=O)[C@@]12C[C@@H](CC(=O)N3CCCCC3)C(=O)N(Cc3cccc4ccccc34)C1=CCC(C)(C)C2	KB-V1 cytotox inconclusive, KB-3-1 tox inconclusive (no result: MCF10A rereplic, SW480 rerep)
CCc1ccccc1N(C(=O)CNC(=O)c1ccco1)C(C(=O)NC1CCCC1)c1cccnc1 (centres undefined)	none
CC(OC(=O)CNC(=O)c1ccc2ccccc2c1)C(=O)N(C)C1CCCCC1 (centres undefined)	SW480 rerep inconclusive
Cc1cc(C(=O)CSc2nnc(-c3ccc(F)cc3)o2)c(C)n1CC1CCCO1 (centres undefined)	KB-V1 cytotox inconclusive
CC(NC(=O)CN(C)CC(=O)Nc1ccc(Cl)c(C(F)(F)F)c1)c1ccccc1 (centres undefined)	KB-V1 cytotox inconclusive, MCF10A rereplic inconclusive
O=C1C2C(C(=O)N1/N=C/c1ccc([N+](=O)[O-])o1)C1C=CC2C12CC2 (centres undefined)	IL-1B inflam inh -91, MCF10A rereplic 16µM, SW480 rerep inconclusive
CCN(CC)CCNC(=O)C(=O)Nc1cc2c3c(c1)CCC(=O)N3CCC2	IL-1B inflam inh -61.6
N#C/C(C(=O)NCCc1ccccc1)=C1/N=C(NC(=O)c2cccs2)c2ccccc21	KB-3-1 tox inconclusive, MCF10A rereplic 8.2µM
Cc1ccc(NC(=S)Nc2ccc(Cl)c(Cl)c2)c(OC(F)F)c1	KB-V1 cytotox 18µM, IL-1B inflam inh inconclusive, KB-3-1 tox inconclusive, MCF10A rereplic inconclusive
c1ccc2c(C[C@@H]3CNCCN3CC3CCCCC3)cccc2c1	IL-1B inflam inh -58, MCF10A rereplic inconclusive
O=[N+]([O-])c1ccc(NN=Cc2ccccc2O)nc1	MCF10A rereplic inconclusive, SW480 rerep 2.59µM
CCCc1cc(=O)[nH]c(Nc2cc(C)cc(C)c2)n1	KB-V1 cytotox inconclusive (no result: IL-1B inflam inh, MCF10A rereplic, SW480 rerep)
COc1cccc(CN(C)C(=O)c2cccc(NC(=O)CC3SC(N4CCCCC4)=NC3=O)c2)c1OC (centres undefined)	none
Cc1ccc(C2=NN(CCC(=O)NCc3ccc4c(c3)OCO4)C(=O)CC2)cc1	KB-V1 cytotox inconclusive
Cc1[nH]n(-c2ccccc2)c(=O)c1/C=N/N1C(=O)c2cccc3cccc(c23)C1=O	KB-V1 cytotox 7.3µM, KB-3-1 tox inconclusive, SW480 rerep inconclusive
CCOC(=O)c1cc2c(C)n(-c3ccc(OCC)cc3)c(C)c2ccc1=O	KB-V1 cytotox 2.6µM, KB-3-1 tox inconclusive
Cc1ccc(C(C(=O)NC2CCCCC2)N(C(=O)CCCC(=O)Nc2ccccn2)c2ccc3c(c2)OCCO3)cc1 (centres undefined)	IL-1B inflam inh inconclusive
COc1ccccc1NC(=O)Nc1ccnn1C1CCN(C(=O)C2CCOC2)CC1 (centres undefined)	none (no result: MCF10A rereplic, SW480 rerep)
CSc1ccccc1C(=O)NCCSc1ccccc1	KB-V1 cytotox 18µM
Cc1cccc(C)c1CC(=O)N1CCOCC1	none
CCOC(=S)SCC(=O)Nc1nccs1	IL-1B inflam inh -99, MCF10A rereplic inconclusive
CNc1nc(Cl)nc(Nc2ccccc2)n1	KB-V1 cytotox 5.8µM, KB-3-1 tox inconclusive, MCF10A rereplic inconclusive
CS/C(Nc1cc(Cl)ccc1Cl)=C(/C#N)C(=O)c1ccco1	KB-3-1 tox inconclusive, MCF10A rereplic inconclusive
CC(Oc1ccccc1)C(=O)Nc1nc(-c2ccncc2)cs1 (centres undefined)	none
COc1nc(NCCc2ccc(OC)c(OC)c2)nc(OC)n1	none
CCOC(=O)c1nnc(-c2ccccc2)o1	none
CCn1c(N2CCN(CC(=O)c3c(C)n(C)c4ccc(OC)cc34)CC2)nc2c1c(=O)[nH]c(=O)n2C	KB-3-1 tox 20.6µM (no result: IL-1B inflam inh)
COc1cc(NC(=O)c2ccco2)c(C(=O)OCC(=O)c2c[nH]c3ccccc23)cc1OC	MCF10A rereplic 23.1µM, SW480 rerep inconclusive
CC(=O)Nc1ncc([N+](=O)[O-])s1	none (no result: KB-V1 cytotox, IL-1B inflam inh, KB-3-1 tox)
Cc1ccc(C2NC(=O)c3c(sc(C)c3C)N2)c(O)c1 (centres undefined)	MCF10A rereplic inconclusive, SW480 rerep 21µM
COc1ccc(C(=O)NCCN2C(=O)S/C(=C\c3cccnc3)C2=O)c(OC)c1OC	KB-V1 cytotox 15µM
CCN(C(C)=O)c1cnc(C=NNC(N)=S)c2ccccc12	KB-V1 cytotox 15µM, MCF10A rereplic 4.6µM, SW480 rerep 10µM
Cc1ccccc1CN(c1ccc(C(=O)N2CCc3ccccc3C2)cc1)S(C)(=O)=O	KB-V1 cytotox 10.3µM, KB-3-1 tox 10.3µM, MCF10A rereplic inconclusive
CN(/N=C/c1cc(Cl)cc(Cl)c1O)c1c(Cl)cccc1[N+](=O)[O-]	none
O=C(Nc1ccccc1Oc1ccccc1)c1cccc([N+](=O)[O-])c1	KB-V1 cytotox 18µM
O=C1OC[C@H](Cc2ccc3c(c2)OCO3)/C1=C\c1ccc2c(c1)OCO2	KB-V1 cytotox inconclusive, IL-1B inflam inh inconclusive, KB-3-1 tox inconclusive
O=C(NC(NC1CCS(=O)(=O)C1)C(Cl)(Cl)Cl)c1cccc(Cl)c1 (centres undefined)	KB-V1 cytotox 23µM
Cc1c(C(=O)N(C)Cc2nc3ccccc3c(=O)[nH]2)oc2ccccc12	KB-V1 cytotox 8.2µM, KB-3-1 tox 18µM, MCF10A rereplic 10µM, SW480 rerep 16µM
COc1cccc(Nc2nc(N)nc(-c3oc4ccccc4c3C)n2)c1	KB-V1 cytotox 4.61µM, IL-1B inflam inh -70.6, KB-3-1 tox inconclusive, MCF10A rereplic 7.31µM, SW480 rerep 13µM
O=C1C(Cl)=C(Nc2cccc(O)c2)C(=O)N1Cc1ccccc1	IL-1B inflam inh -98.2, MCF10A rereplic inconclusive
Cc1ccccc1NS(=O)(=O)c1cc(C(=O)N2CCCC2)ccc1C	none
CS(=O)(=O)N(CC(=O)Nc1ccccc1Br)Cc1ccccc1	KB-V1 cytotox inconclusive, MCF10A rereplic inconclusive
O=C(NCCc1ccccn1)c1c(-c2ccsc2)sc2ccccc12	none
Cc1cc(C(=O)COc2ccc(-c3nnco3)cc2)c(C)n1Cc1ccccc1	KB-V1 cytotox 2.9µM, IL-1B inflam inh inconclusive, KB-3-1 tox 16µM
OC[C@@H]1CN(Cc2cccnc2)C[C@H](n2cnc3c(N4CCN(c5ccccc5)CC4)ncnc32)O1	IL-1B inflam inh -79.4 (no result: MCF10A rereplic, SW480 rerep)
C[C@@]12C(=O)Nc3ccc(F)cc3C(=O)N1[C@H]1c3cc(Br)ccc3OC[C@@H]1[C@@H]2c1ccccc1	KB-V1 cytotox inconclusive, KB-3-1 tox inconclusive, MCF10A rereplic inconclusive, SW480 rerep inconclusive
CC(=O)c1c(C)[nH]c(C(=O)OCCOc2ccccc2)c1C	KB-V1 cytotox 6.5µM, KB-3-1 tox inconclusive
COC(=O)C1=C(C)OC(N)=C(C#N)C1c1ccccc1 (centres undefined)	none
Cc1ccc(S(=O)(=O)N2CCCN(c3nccc(C(F)(F)F)n3)CC2)cc1	KB-V1 cytotox inconclusive
CCOC(=O)c1ccccc1Nc1nc2ccc(C)cc2n2nnnc12	none (no result: IL-1B inflam inh, MCF10A rereplic, SW480 rerep)
O=C(NCc1cccnc1)c1ccc(COc2ccccc2Br)cc1	KB-V1 cytotox inconclusive, IL-1B inflam inh -87
O=C(NCc1ccco1)/C(=C/c1cccc(C(F)(F)F)c1)c1nc2ccccc2[nH]1	KB-V1 cytotox 21µM, IL-1B inflam inh -115, KB-3-1 tox inconclusive, MCF10A rereplic 23µM, SW480 rerep inconclusive
Cc1cc(C)c(OCCCn2ccnc2)c(C)c1	none
CC(C)(C)c1cc(CN2CCCC(O)C2)c(O)c(C(C)(C)C)c1 (centres undefined)	KB-V1 cytotox 16.4µM, KB-3-1 tox inconclusive
